Measured values: PubChem BioAssay
For part of these data: Measured potencies and affinities stand elsewhere. Active and inactive are the calls of the source.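 How the source made its calls, unless noted: active means primary screen active and over 50% activation in each of two duplicate runs; inactive means the rest.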

How the values were obtained:
[1] = test system: TRPC4 beta (transient receptor potential cation channel C4), mouse; assay: TRPC4 cation channel opening, retest – cell-based, Fluo4 calcium, HEK293 TRPC4beta/mu-opioid, duplicates, 10 µM, confirmation (AID 2426;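 active means fluorescence ratio normalized to control raised more than 50% in primary screen plus both repeat runs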;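 on activation: percent rise of integrated ratio over buffer wells lacking compound which define 0%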); conditions: Fluo4 calcium fluorescence, at 10 µM; stronger effect = higher value
[2] = test system: transient receptor potential cation channel C4 beta (TRPC4), mouse; assay: TRPC4 cation channel opening, second retest – cell-based, second round, Fluo4, HEK293 TRPC4beta/mu-opioid, 1 µM, confirmation (AID 2461); conditions: Fluo4 calcium fluorescence, at 1 µM; stronger effect = higher value
[3] = test system: TRPC4 (transient receptor potential cation channel C4 beta), mouse; assay: potentiation of DAMGO EC20 TRPC4 response – cell-based, second round, Fluo-4, HEK293 TRPC4beta/mu-opioid, 1 µM, confirmation (AID 2554;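 active means primary screen hit whose fluorescence ratio, in both repeats, exceeds the weak agonist control mean by 3 SD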); conditions: DAMGO EC20, Fluo-4 calcium flux, at 1 µM; stronger effect = higher value
[4] = test system: TRPC4 beta (transient receptor potential cation channel C4), mouse; assay: potentiation of DAMGO EC20 TRPC4 response – cell-based, Fluo-4, HEK293 TRPC4beta/mu-opioid, confirmation (AID 2555;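 active means primary screen hit whose calcium fluorescence ratio, in both repeats, exceeds the weak agonist control mean by 3 SD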); conditions: DAMGO EC20, Fluo-4 calcium flux, at 10 µM; stronger effect = higher value
[5] = biological target: Short transient receptor potential channel 4 (Mus musculus) (UniProt Q9QUQ5); assay: blockers of DAMGO-evoked TRPC4 calcium flux – cell-based, Fluo4, HEK293 TRPC4beta/mu-opioid, confirmation (AID 2636;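 active means calcium signal cut by more than 3 SD below the full-agonist control yet still positive, in both repeats and the earlier primary screen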); conditions: at 10 µM; stronger effect = higher value
[6] = biological target: Short transient receptor potential channel 4 (Mus musculus) (UniProt Q9QUQ5); assay: blockers of DAMGO-evoked TRPC4 calcium flux – cell-based, second round, Fluo4, HEK293 TRPC4beta/mu-opioid, 1 µM, confirmation (AID 2637;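 active means calcium signal ratio cut to more than 3 SD under the fully stimulated control mean yet still positive, in both repeats and the primary screen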); conditions: at 1 µM; stronger effect = higher value
[7] = biological target: Short transient receptor potential channel 4 (Mus musculus) (UniProt Q9QUQ5); assay: calcium entry via TRPC4 opening agents – cell-based, HEK293 TRPC4/mu-opioid, Fluo-4 calcium, dose response (AID 434937;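 active means primary screen activator hit with a dose response curve and TRPC4 channel activation at any tested dose; inactive means no activation, no dose response, or not a primary hit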)
[8] = biological target: Short transient receptor potential channel 4 (Mus musculus) (UniProt Q9QUQ5); assay: block of DAMGO-driven TRPC4 calcium entry – cell-based, HEK293 TRPC4/mu-opioid, Fluo-4 calcium, dose response (AID 434942;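 active means primary screen inhibitor hit that blocks the TRPC4 channel at some tested dose, yielding a dose curve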)
[9] = biological target: Short transient receptor potential channel 6 (Mus musculus) (UniProt Q61143); assay: TRPC6 blockade by TRPC4 inhibitor hits – cell-based, HEK293, membrane potential dye, duplicate, selectivity assay for TRPC4 inhibitor project, confirmation (AID 434948;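 active means active in primary screen and both duplicates, each dropping signal beyond three positive-control SD with fluorescence still positive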); conditions: HEK293 TRPC6, membrane potential dye fluorescence, at 10 µM, stimulated with maximal-effect acetylcholine; stronger effect = higher value
[10] = biological target: Short transient receptor potential channel 6 (Mus musculus) (UniProt Q61143); assay: TRPC6 opening by TRPC4 activator hits – cell-based, HEK293, membrane potential dye, duplicate, selectivity assay for TRPC4 activator project, confirmation (AID 434950;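 active means membrane potential signal rise above negative control mean plus 3 SD in both duplicates, also active in the earlier TRPC4 screen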;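 on activation: 0% = buffer only wells and 100% = acetylcholine maximal-effect wells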); conditions: HEK293 TRPC6, membrane potential fluorescence, at 10 µM; activation: stronger effect = higher value; outcome: activation
[11] = biological target: Short transient receptor potential channel 6 (Mus musculus) (UniProt Q61143); assay: positive modulators of mouse TRPC6 channel – HEK293 cells, membrane potential dye, duplicate, selectivity assay for TRPC4 potentiator project, confirmation (AID 434952;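 active means compound raising the membrane signal above positive-control mean plus 3 SD in both repeats, and a primary screen hit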); conditions: HEK293 TRPC6, membrane potential dye fluorescence, at 10 µM, maximal acetylcholine added after compound; stronger effect = higher value
[12] = biological target: Short transient receptor potential channel 4 (Mus musculus) (UniProt Q9QUQ5); assay: calcium flux activators in TRPC4/5HT1a cells, counter-screen for TRPC4 activator project, cell-based, second counter screen, HEK293 TRPC4/5HT1a, Fluo-4 (AID 434977;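 active means calcium signal rise above buffer-control mean plus 5 SD in both duplicates, and also a hit in the primary screen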;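 on activation: plate controls were assay buffer for no effect and maximal serotonin response for full effect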); conditions: Fluo-4 calcium flux, at 10 µM; stronger effect = higher value
[13] = serotonin-gated TRPC4 signal block – cell-based, second counter screen, HEK293 TRPC4/5HT1a, Fluo-4, counter-screen for TRPC4 inhibitor project, confirmation (AID 434978;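 active means primary screen active whose calcium signal fell more than 3 SD beyond the full-serotonin control mean in both duplicate plates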;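 further: serotonin given first at submaximal then at maximal dose after compound preincubation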); conditions: Fluo-4 calcium flux, at 10 µM, serotonin added to trigger calcium flux; stronger effect = higher value
[14] = test system: TRPC4 (mouse), co-expressed with 5HT1a in HEK293; assay: enhancement of serotonin-evoked TRPC4 response – cell-based, second counter screen, HEK293 TRPC4/5HT1a, Fluo-4, counter-screen for TRPC4 potentiator project, confirmation (AID 434979;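 active means signal rise over 3 SD above mean of control wells given weak agonist, in both repeats and first screen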); conditions: Fluo-4 calcium flux, at 10 µM, serotonin added at its EC20 dose; stronger effect = higher value
[15] = nonspecific calcium rise without TRPC4 – cell-based, HEK293 mu-opioid receptor line, counter-screen for TRPC4 activator project, confirmation (AID 449723;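 active means hit in primary screen, with calcium signal over 5 SD above buffer well mean in both duplicates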;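 further: counter screen cells carry the mu-opioid receptor alone and lack TRPC4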); conditions: HEK293 mu-opioid cells, Fluo-4 calcium fluorescence, at 10 µM; stronger effect = higher value
[16] = nonspecific potentiation of DAMGO calcium response – cell-based, HEK293 mu-opioid receptor line, counter-screen for TRPC4 allosteric potentiator project, confirmation (AID 449724;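 active means calcium signal rise more than 3 SD above the low-dose agonist control mean, in both duplicate plates and the primary screen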); conditions: HEK293 mu-opioid receptor cells, Fluo-4 calcium flux, at 10 µM, compound added before EC20 DAMGO stimulus; stronger effect = higher value
[17] = biological target: Short transient receptor potential channel 4 (Mus musculus) (UniProt Q9QUQ5); assay: potentiation of DAMGO-evoked TRPC4 calcium signal – cell-based, HEK293 TRPC4/mu-opioid, Fluo-4 calcium, EC20 DAMGO, dose response (AID 434941;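 active means earlier screen potentiator hit that boosts the TRPC4 ion channel at some dose, with a dose response; inactive means no potentiation, no dose response, or not a prior hit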;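 further: calcium entry triggered by an EC20 dose of DAMGO at the co-expressed mu-opioid receptor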)

Short transient receptor potential channel 6 (Mus musculus), sequence (Q61143 whole entry, looked up): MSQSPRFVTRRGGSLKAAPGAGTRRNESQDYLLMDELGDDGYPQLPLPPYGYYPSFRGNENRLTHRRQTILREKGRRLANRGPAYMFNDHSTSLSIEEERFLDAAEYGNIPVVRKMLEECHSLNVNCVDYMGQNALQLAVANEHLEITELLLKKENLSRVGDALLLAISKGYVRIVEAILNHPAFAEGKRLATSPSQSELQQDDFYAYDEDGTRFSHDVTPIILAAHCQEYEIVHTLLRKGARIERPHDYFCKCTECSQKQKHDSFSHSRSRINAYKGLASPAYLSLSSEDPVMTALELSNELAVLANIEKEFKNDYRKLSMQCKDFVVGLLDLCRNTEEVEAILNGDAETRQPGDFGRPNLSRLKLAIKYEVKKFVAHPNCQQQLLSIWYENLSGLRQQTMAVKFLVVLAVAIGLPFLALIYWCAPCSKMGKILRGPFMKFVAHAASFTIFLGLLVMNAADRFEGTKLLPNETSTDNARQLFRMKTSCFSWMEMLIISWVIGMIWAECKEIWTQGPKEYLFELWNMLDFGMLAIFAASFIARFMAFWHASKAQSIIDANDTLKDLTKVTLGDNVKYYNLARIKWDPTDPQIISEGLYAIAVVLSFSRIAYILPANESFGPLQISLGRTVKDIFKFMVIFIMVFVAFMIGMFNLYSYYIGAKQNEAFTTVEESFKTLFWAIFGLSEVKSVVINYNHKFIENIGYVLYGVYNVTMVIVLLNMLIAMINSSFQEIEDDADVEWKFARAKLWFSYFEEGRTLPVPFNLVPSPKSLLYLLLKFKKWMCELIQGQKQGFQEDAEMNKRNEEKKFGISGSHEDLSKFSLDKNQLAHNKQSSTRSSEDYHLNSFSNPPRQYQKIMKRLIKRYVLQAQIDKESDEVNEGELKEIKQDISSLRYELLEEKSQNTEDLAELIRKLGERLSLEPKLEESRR
Short transient receptor potential channel 4 (Mus musculus), sequence (Q9QUQ5 whole entry, looked up): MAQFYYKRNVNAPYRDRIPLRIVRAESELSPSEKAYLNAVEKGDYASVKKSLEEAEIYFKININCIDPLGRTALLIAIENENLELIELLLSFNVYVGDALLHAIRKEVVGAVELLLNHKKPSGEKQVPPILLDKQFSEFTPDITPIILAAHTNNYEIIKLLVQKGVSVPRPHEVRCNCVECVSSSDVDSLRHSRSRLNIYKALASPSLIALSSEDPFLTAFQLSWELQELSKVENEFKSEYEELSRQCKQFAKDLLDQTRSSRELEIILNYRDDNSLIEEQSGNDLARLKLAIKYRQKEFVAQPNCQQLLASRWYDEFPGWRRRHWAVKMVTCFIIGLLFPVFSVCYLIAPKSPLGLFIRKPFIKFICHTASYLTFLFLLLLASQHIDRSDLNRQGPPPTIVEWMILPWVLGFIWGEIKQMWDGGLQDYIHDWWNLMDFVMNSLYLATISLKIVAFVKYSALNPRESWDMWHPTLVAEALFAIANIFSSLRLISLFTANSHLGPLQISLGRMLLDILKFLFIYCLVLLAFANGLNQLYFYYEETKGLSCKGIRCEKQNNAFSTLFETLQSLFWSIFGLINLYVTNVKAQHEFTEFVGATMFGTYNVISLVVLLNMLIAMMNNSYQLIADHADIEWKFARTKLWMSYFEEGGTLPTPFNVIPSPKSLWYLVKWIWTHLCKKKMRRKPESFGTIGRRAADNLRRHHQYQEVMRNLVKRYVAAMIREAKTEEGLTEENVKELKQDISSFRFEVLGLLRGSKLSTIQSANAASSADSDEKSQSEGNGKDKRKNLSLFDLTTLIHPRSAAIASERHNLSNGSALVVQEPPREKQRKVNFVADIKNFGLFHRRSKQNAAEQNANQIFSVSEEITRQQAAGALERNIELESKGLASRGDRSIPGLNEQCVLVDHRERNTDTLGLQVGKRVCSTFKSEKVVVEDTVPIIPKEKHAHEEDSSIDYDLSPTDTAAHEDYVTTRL

N#CC1=C(N)C(C#N)(C#N)C(c2cccnc2)C2CC(c3ccccc3)CC=C12 (stereo not given)
inactive: outcome [1] | outcome [2] | outcome [3] | outcome [5] | outcome [6] | outcome [7] | outcome [8] | outcome [9] | outcome [10] | outcome [11] | outcome [12] | outcome [13] | outcome [15] | outcome [16]
active: potentiation [4] 77% | potentiation [14] 9.65%

O=C1C(Cl)=C(Nc2cccc(O)c2)C(=O)N1Cc1ccccc1
inactive: outcome [1] | outcome [2] | outcome [3] | outcome [5] | outcome [6] | outcome [7] | outcome [8] | outcome [9] | outcome [10] | outcome [11] | outcome [12] | outcome [13] | outcome [15] | outcome [16]
active: potentiation [4] 38% | potentiation [14] 20.8%

NCCNC(=O)c1c(NC(=O)c2ccccc2)sc2c1CCCC2
active: activation [1] 165%
inactive: outcome [2] | outcome [3] | outcome [4] | outcome [5] | outcome [6] | outcome [17] | outcome [8] | outcome [9] | outcome [10] | outcome [11] | outcome [12] | outcome [13] | outcome [14] | outcome [15] | outcome [16]

CC1CC(C)CN(CCCNC(=O)c2csc3c2CCCCC3)C1 (stereo not given)
active: activation [1] 128% | activation [10] 87.5% | activation [12] 7.01%
inactive: outcome [2] | outcome [3] | outcome [4] | outcome [5] | outcome [6] | outcome [17] | outcome [8] | outcome [9] | outcome [11] | outcome [13] | outcome [14] | outcome [15] | outcome [16]

Cc1cc(-c2ccc(C)c(S(=O)(=O)N3CCN(C(=O)c4ccco4)CC3)c2)on1
active: potentiation [4] 46% | potentiation [14] 54.2%
inactive: outcome [1] | outcome [2] | outcome [3] | outcome [5] | outcome [6] | outcome [7] | outcome [8] | outcome [9] | outcome [10] | outcome [11] | outcome [12] | outcome [13] | outcome [15] | outcome [16]

C1CCN(c2nc(N3CCCC3)nc(N3CCNCC3)n2)C1
inactive: outcome [1] | outcome [2] | outcome [3] | outcome [4] | outcome [5] | outcome [6] | outcome [7] | outcome [8] | outcome [9] | outcome [10] | outcome [11] | outcome [12] | outcome [13] | outcome [15] | outcome [16]
active: potentiation [14] 18.4%

O=C(CN1CCN(c2ncc(C(F)(F)F)cc2Cl)CC1)N1CCN(c2ncc(C(F)(F)F)cc2Cl)CC1
inactive: outcome [2] | outcome [3] | outcome [4] | outcome [5] | outcome [6] | outcome [17] | outcome [8] | outcome [9] | outcome [10] | outcome [11] | outcome [13] | outcome [14] | outcome [15] | outcome [16]
active: activation [1] 128% | activation [12] 42%

Cc1ccc(-c2nnc(N3CCC(C)CC3)c3ccccc23)cc1C
active: potentiation [3] 7% | potentiation [4] 127% | potentiation [14] 60.2%
inactive: outcome [1] | outcome [2] | outcome [5] | outcome [6] | outcome [7] | outcome [8] | outcome [9] | outcome [10] | outcome [11] | outcome [12] | outcome [13] | outcome [15] | outcome [16]

O=C(Nc1cccc(Cl)c1)c1cnn2cccnc12
active: potentiation [3] 16% | potentiation [4] 14% | potentiation [14] 43%
inactive: outcome [1] | outcome [2] | outcome [5] | outcome [6] | outcome [7] | outcome [8] | outcome [9] | outcome [10] | outcome [11] | outcome [12] | outcome [13] | outcome [15] | outcome [16]

S=C(NCCc1ccccn1)NC1CCCCC1
inactive: outcome [2] | outcome [3] | outcome [4] | outcome [5] | outcome [6] | outcome [17] | outcome [8] | outcome [9] | outcome [11] | outcome [13] | outcome [14] | outcome [15] | outcome [16]
active: activation [1] 97% | activation [10] 24.5% | activation [12] 28.1%

Cc1cc(C(C)(C)C)c(O)c(C)c1CC1=NCCN1
inactive: outcome [1] | outcome [2] | outcome [3] | outcome [5] | outcome [6] | outcome [7] | outcome [8] | outcome [9] | outcome [10] | outcome [11] | outcome [12] | outcome [13] | outcome [14] | outcome [15] | outcome [16]
active: potentiation [4] 14%

Cc1ccc(Cn2c(=N)c(C(=O)NC3CCCC3)cc3c(=O)n4ccccc4nc32)cc1
inactive: outcome [2] | outcome [4] | outcome [5] | outcome [6] | outcome [7] | outcome [8] | outcome [9] | outcome [10] | outcome [11] | outcome [12] | outcome [13] | outcome [15] | outcome [16]
active: activation [1] 206% | potentiation [3] 8% | potentiation [14] 41.6%

CC(C)C1CC(CCNCc2ccc3c(c2)OCO3)(c2ccccc2)CCO1 (stereo not given)
active: activation [1] 96% | activation [10] 64% | activation [12] 5.88%
inactive: outcome [2] | outcome [3] | outcome [4] | outcome [5] | outcome [6] | outcome [17] | outcome [8] | outcome [9] | outcome [11] | outcome [13] | outcome [14] | outcome [15] | outcome [16]

O=C(c1cccc([N+](=O)[O-])c1)N1CCCC(C(=O)N2CCCCCC2)C1 (stereo not given)
inactive: outcome [1] | outcome [2] | outcome [3] | outcome [4] | outcome [5] | outcome [6] | outcome [7] | outcome [8] | outcome [9] | outcome [10] | outcome [11] | outcome [12] | outcome [13] | outcome [14] | outcome [15] | outcome [16]

CN(C)CCNc1ccc(Cl)cc1[N+](=O)[O-]
inactive: outcome [1] | outcome [2] | outcome [3] | outcome [4] | outcome [5] | outcome [6] | outcome [7] | outcome [8] | outcome [9] | outcome [10] | outcome [11] | outcome [12] | outcome [13] | outcome [15] | outcome [16]
active: potentiation [14] 8.91%
